These results are taken from PubChem BioAssay (NCATS).

Assay in all cases: Cytotoxic Profiling of Annotated Libraries Using Quantitative High-Throughput Screening (AID 1296008); also: nearly all actives have a fitted effect of over 60% in size
Common to all, as to settings: Five cell lines viability, CellTiter-Glo ATP luminescence, 48-72 h; max response: hits give low values
A general note: In ATP-based viability assays light output follows the ATP content of the culture.

The subject of one assay is CRL-7250. A digest of the protocol: (§1)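 Compounds were pin-transferred onto cells and incubated 48 or 72 hr at 37 degree Celsius, 95% humidity. CellTiter-Glo was added, plates sat 10 min at room temperature, then ATP-coupled luminescence was imaged as the viability read-out.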
A further assay concerns HEK293. A digest of the protocol:
as §1

The test system of another assay is HaCat. The gist of the method:
as §1

The subject of a further assay is KB-3-1. The gist of the method: as §1
A further assay relates to NIH3T3. The gist of the method: as §1

Inconclusive results are not listed. Unmarked numbers belong to inactive results. Active and inactive are the calls of the source. Calls follow the shape of the dose curve; as a rule, active = well fitted inhibition curve with a large enough effect; inconclusive = small, poorly fitted or top-dose-only effect; inactive = flat fitted curve, though single readings scatter.
% is scaled to controls: 0 for no effect and ±100 for the full control effect; potency is read from the fitted curve at half-maximal effect.

On to `CC[C@H]1OC(=O)[C@](C)(F)C(=O)[C@H](C)[C@@H](O[C@@H]2O[C@H](C)C[C@H](N(C)C)[C@H]2O)[C@](C)(OC)C[C@@H](C)C(=O)[C@@H](C)[C@H]2N(CCCCn3cc(-c4cccc(N)c4)nn3)C(=O)O[C@]12C`, for which the max response with CRL-7250 is -0.28%; in the assay on HaCat, -5.51%; with KB-3-1, -12.6%; with NIH3T3, 1.26%. Also, in the assay on HEK293, the Potency was 1460 nM (active).

`CC1OC(OC2C(C)OC(OC3C(OC(=O)C45CCC(C)(C)CC4C4=CCC6C7(C)CCC(OC8OC(C(=O)O)C(O)C(O)C8OC8OC(CO)C(O)C(OC9OC(C)C(O)C(O)C9O)C8O)C(C)(CO)C7CCC6(C)C4(C)CC5)OC(CO)C(O)C3O)C(O)C2O)C(O)C(O)C1O` (stereo not given): the max response with CRL-7250 was 3.83%; in the assay on HEK293, 1.99%; in the assay with HaCat it was -14.7%; in the assay on NIH3T3, -18.1%. Also, in the assay with KB-3-1, the call was inactive.

Turning to `c1ccc(-c2ncc(CN3CCN(c4ncccn4)CC3)[nH]2)cc1`, the max response with CRL-7250 was -0.931%; in the assay on HEK293, 0.625%; with HaCat, 0.273%; in the assay on KB-3-1 it was -2.29%; with NIH3T3, -1.52%.

`CCN1CCN(Cc2ccc(NC(=O)c3ccc(C)c(NC(=O)c4cncc(-c5cccs5)c4)c3)cc2C(F)(F)F)CC1`: the Potency in the assay with CRL-7250 was 461 nM (active); in the assay with HEK293 it was 1300 nM (active); in the assay with HaCat, 920 nM (active); in the assay on KB-3-1 it was 14600 nM (active); in the assay on NIH3T3 it was 1160 nM (active).

`C[C@@H]1C(=O)O[C@H]2C[C@]34[C@H]5C[C@@H](C(C)(C)C)[C@]36[C@@H](OC(=O)[C@H]6O)O[C@]4(C(=O)O5)[C@]21O`: the max response with CRL-7250 is -0.0261%; in the assay on HEK293 it was -44.8%; in the assay with HaCat, 3.22%; in the assay on KB-3-1, -3.28%; in the assay on NIH3T3, 3.92%.

Turning to `C=C1CC2C(C)(CCC(=O)O)C(C(C)(C)O)CCC2(C)C2C(=O)OC(C)(C(=O)OC)C(=O)C12C` (stereo not given), the max response with CRL-7250 was -2.01%; in the assay with HEK293, 3.75%; in the assay with HaCat it was 4.3%; in the assay with NIH3T3, -2.52%. The result in the assay on KB-3-1 was inactive.

For `C/C=C(\C)C(=O)O[C@H]1[C@@H](O[C@]2(COC(=O)CC(C)C)O[C@H](COC(=O)C(C)CC)[C@@H](OC(C)=O)[C@@H]2O)O[C@H](COC(C)=O)[C@@H](O)[C@@H]1O` (stereo not given in full), the max response was 0.451% in the assay with CRL-7250; 2.82% in the assay on HEK293; 1.55% in the assay on HaCat; 6.8% with KB-3-1; -0.857% with NIH3T3.

With `Cc1ccc(-c2ccc3ncc4c(c3n2)n(C2CCN(C(=O)[C@H](C)O)CC2)c(=O)n4C)cn1`, the Potency in the assay with CRL-7250 is 146 nM (active); with HEK293 it was 82 nM (active); with HaCat, 1460 nM (active); in the assay on KB-3-1, 116 nM (active); with NIH3T3 it was 231 nM (active).

Consider `O=C(O)c1cc(I)ccc1NC(=O)[C@H](Cc1ccccc1)NCc1ccccc1`, for which the max response was -2.69% with CRL-7250; -1.33% in the assay on HEK293; -2.36% in the assay with HaCat; -0.475% with KB-3-1; 1.92% in the assay on NIH3T3.

`NC(=O)C(CCC(F)(F)F)N(Cc1ccc(-c2ncon2)cc1F)S(=O)(=O)c1ccc(Cl)cc1` (stereo not given): the max response in the assay on CRL-7250 is -7.08%; with HEK293, -83.5%; in the assay with HaCat, -84.6%; with KB-3-1, -38%; with NIH3T3, -69%.

Turning to `COC(=O)CCC(=O)OC[C@]1(C)CCC[C@@]2(C)C3CC[C@]4(C)C=CC3(CCC12)C4` (stereo not given in full), the max response in the assay on CRL-7250 is -4.15%; in the assay with HEK293, -2.92%; in the assay with HaCat it was 1.33%; in the assay on KB-3-1 it was 2.37%; in the assay with NIH3T3 it was -0.0416%.

In the case of `COc1cc(C(=O)OC[C@@]2(O)CO[C@@H](O[C@H]3[C@H](Oc4ccc(C(=O)O)cc4OC)O[C@H](CO)[C@@H](O)[C@@H]3O)[C@@H]2O)ccc1O`, the max response in the assay on CRL-7250 is -0.15%; in the assay with HEK293, -19.1%; in the assay on HaCat it was 1.78%; in the assay on NIH3T3, 3.57%. In addition, the call with KB-3-1 was inactive.

Consider `Cn1ncnc1COc1nn2c(-c3cc(F)ccc3F)nnc2cc1C(C)(C)C`, for which the max response is -15.8% in the assay on CRL-7250; 0.514% in the assay on HEK293; -21.7% in the assay on HaCat; 8.68% with KB-3-1; -2.09% with NIH3T3.

Take `CC1COC2(OC3CC4C5CC(O[C@@H]6O[C@H](C)[C@@H](O[C@@H]7O[C@@H](C)[C@H](O)[C@@H](O)[C@H]7O)[C@H](O)[C@H]6O)C6CC(O)CCC6(C)C5CCC4(C)C3C2C)C(O)C1` (stereo not given in full): the max response was -20% in the assay on CRL-7250; 3.68% in the assay with HEK293; -23.5% with HaCat; 7.16% in the assay with KB-3-1; 4.8% in the assay with NIH3T3.

Take `Cc1ccc(-c2ccc3c(ccc4sc5c(c43)NC[C@@H](C)NC5=O)n2)cn1`: the outcome with CRL-7250 and in the assay on KB-3-1 was inactive. Further, the values for the max response in the assay on HEK293, in the assay on HaCat and with NIH3T3 were -21.3%, -8.25% and -0.392%, respectively.

With `COc1cc(NC(=O)Nc2cccc(CNC(=O)O[C@H]3CCOC3)c2)ccc1-c1cnco1`, the Potency in the assay with CRL-7250 was 8200 nM (active); with HEK293 it was 2310 nM (active); with KB-3-1 it was 4110 nM (active); in the assay with NIH3T3, 3660 nM (active). Moreover, the max response in the assay on HaCat was -5.46%.
